# Reference: PubChem BioAssay (NCATS)
# Records with an inconclusive call do not appear. Where a call stands in place of a potency, no number is given. The source made the active and inactive calls. Unless noted, calls come from the whole dose curve; as a rule, active = well fitted inhibition curve with a large enough effect; inconclusive = small, poorly fitted or top-dose-only effect; inactive = no such curve, though single readings can be large or run the other way.
# Legend:
# [1] = target: Aldehyde dehydrogenase, mitochondrial (Homo sapiens) (UniProt P05091); assay: qHTS for Inhibitors of the Aldehyde Dehydrogenase Family (ALDH2) Confirmatory screens (AID 2061303; active = well fitted inhibition curve with a large enough effect; title and protocol of this record describe different tests; note: nearly all actives have a fitted effect of over 45% in size; note: potency is the fitted concentration of half-maximal effect)
# [2] = qHTS for Inhibitors of the Aldehyde Dehydrogenase Family (ALDH1A2, ALDH1A3, ALDH2, ALDH3A1) (AID 2061307); note: nearly all actives have a fitted effect of over 50% in size; for potency: test system not described further here; potency is the fitted concentration of half-maximal effect
# [3] = target: Retinaldehyde dehydrogenase 3 (Homo sapiens) (UniProt P47895); assay: qHTS for Inhibitors of the Aldehyde Dehydrogenase Family (ALDH1A3) Confirmatory screens (AID 2061311); note: nearly all actives have a fitted effect of over 60% in size; note: potency is the fitted concentration of half-maximal effect
# [4] = target: Retinal dehydrogenase 2 (Homo sapiens) (UniProt O94788); assay: qHTS for Inhibitors of the Aldehyde Dehydrogenase Family (ALDH1A2) Confirmation screens (AID 2061314); note: nearly all actives have a fitted effect of over 65% in size; note: potency is the fitted concentration of half-maximal effect
# [5] = target: Aldehyde dehydrogenase 1A1 (Homo sapiens) (UniProt P00352); assay: qHTS for Inhibitors of the Aldehyde Dehydrogenase Family (ALDH1A1) Confirmatory screens (AID 2061316); note: nearly all actives have a fitted effect of over 65% in size; note: potency is the fitted concentration of half-maximal effect
# [6] = target: Retinaldehyde dehydrogenase 3 (Homo sapiens) (UniProt P47895); assay: qHTS for Inhibitors of the Aldehyde Dehydrogenase Family (ALDH1A3) Primary screen (AID 2061315)
Structure (SMILES),Potency [1],Potency [2],Potency [3],Potency [4],Potency [5],Potency [6]
COc1cccc(-c2nc(SCc3ccc(C)cc3)n3[nH]c(=O)cc3n2)c1,inactive,inactive,7.08 µM (active),inactive,inactive,–
CC(=O)c1ccc(NC(=O)CSc2ccc3nc(-c4ccccc4)cn3n2)cc1,22.9 µM (active),0.0576 µM (active),0.258 µM (active),15.8 µM (active),1.82 µM (active),–
CCc1ccc(CN2CCC(C(=O)Nc3ccc(Oc4cccnc4)cc3)CC2)o1,5.01 µM (active),inactive,inactive,–,inactive,–
Oc1ccc(CNc2ccccc2F)c2cccnc12,2.83 µM (active),inactive,inactive,5.65 µM (active),2.25 µM (active),–
CCOc1ccc(NC(=O)Cn2c(Nc3cc(C)cc(C)c3)nc(C)cc2=O)cc1,15.8 µM (active),inactive,inactive,–,inactive,–
CCc1ccc(-n2c(=O)c3cccnc3n2CC(=O)Nc2cc(F)ccc2F)cc1,inactive,inactive,–,inactive,–,–
Cc1cc(-c2nnc3n2CCCCC3)c(C)n1-c1ccccn1,inactive,inactive,14.2 µM (active),–,–,inactive
N#Cc1ccc(-c2ccc(CNc3ccc(N4CCOCC4)cc3)o2)cc1,0.04 µM (active),0.565 µM (active),15.9 µM (active),–,7.98 µM (active),–
CCOc1cc(CNc2ccc(C(=O)O)cc2)ccc1OCc1ccccc1,2 µM (active),inactive,0.199 µM (active),2.57 µM (active),6.47 µM (active),–
COc1cc(NC(=S)N2CCN(c3cccc(C(F)(F)F)c3)CC2)nc2ccccc12,25.1 µM (active),inactive,–,7.94 µM (active),–,inactive
O=Cc1ccc(-c2ccc3ncnc(NCc4cccs4)c3c2)o1,11.3 µM (active),inactive,–,inactive,–,inactive
CN(CC(=O)Nc1ccc(N2CCOCC2)cc1)Cc1c(O)ccc2ccccc12,11.3 µM (active),2.83 µM (active),15.9 µM (active),10.1 µM (active),2.52 µM (active),–
CCOc1ccc(NC(=O)C2CCN(c3cnn(Cc4ccccc4)c(=O)c3)C2)cc1 (stereo not given),inactive,inactive,–,inactive,–,–
Cc1ccc(-n2c(=O)c3c(cnn3C)n(CC(=O)Nc3ccccc3C)c2=O)cc1,inactive,inactive,22.4 µM (active),inactive,inactive,–
Cn1ncc2c(C(=O)NCC(F)F)cc(-c3cccc(C(F)(F)F)c3)nc21,inactive,inactive,0.794 µM (active),inactive,inactive,–
COc1ccc(-c2nc3cccc(OC)c3c(=O)n2Cc2ccccc2)cc1COc1ccc(NC(C)=O)cc1,28.2 µM (active),2.01 µM (active),25.1 µM (active),–,12.7 µM (active),–
COc1cccc(-c2ccc(CNc3ccc(N4CCN(C(=O)OC(C)(C)C)CC4)cc3)o2)c1,11.3 µM (active),14.2 µM (active),inactive,–,–,inactive
COc1cccc(-n2cc(C(=O)Nc3cccc(C(F)(F)F)c3)c3ccccc3c2=O)c1,inactive,11.2 µM (active),–,inactive,–,–
CC[C@H](CO)Nc1nc(Nc2cccc(-c3ccccn3)c2)c2ncn(C(C)C)c2n1,inactive,inactive,inactive,–,–,inactive
CC(C)(C)OC(=O)N1CCN(c2ccc(NCc3cccc(-c4ccc(C#N)cc4)n3)cc2)CC1,0.201 µM (active),0.142 µM (active),inactive,–,8.96 µM (active),inactive
COc1ccc(-c2nc(CNS(=O)(=O)c3ccc(F)cc3)cs2)cc1,11.2 µM (active),inactive,inactive,–,inactive,–
O=C(NCc1ccc(F)c(F)c1)c1ccc2nnc(-c3cccc(C(F)(F)F)c3)n2c1,inactive,8.91 µM (active),inactive,inactive,inactive,–
COc1ccc2c(c1)CCc1sc(NC(=O)c3ccc(Cl)cc3)nc1-2,15.8 µM (active),3.24 µM (active),16.2 µM (active),–,4.58 µM (active),–
Cc1ccc(CSc2ccc3nnc(CCNS(=O)(=O)c4ccc(C)cc4)n3n2)cc1,inactive,inactive,–,inactive,–,–
O=C1c2ccccc2C(=O)N1c1cccc2ccncc12,inactive,inactive,inactive,–,–,inactive
COc1ccnc(NC(=S)N2CCN(c3cccc(C(F)(F)F)c3)CC2)c1,12.6 µM (active),8.91 µM (active),7.12 µM (active),22.5 µM (active),10.1 µM (active),–
